Calls of active or inactive are those of the source. Where a call stands in place of a potency, no number is given. The call rests on the fitted dose curve; in most records, active means well fitted curve in the direction sought with a large enough effect; inconclusive means small, poorly fitted or top-dose-only effect, or another doubt; inactive means no such curve, though single readings can be large or run the other way.

The assay is described as follows: Confirmatory Assay to Find Inhibitors of T. brucei phosphofructokinase: Cytotoxictity in MRC5. The note with it: cell viability; Potency: MRC5 cytotoxicity; series mostly up to 46.1 µM. From the text:
Various species of the protozoan family Trypanosomatidae are responsible for a range of serious human diseases in tropical and subtropical areas of the world. […] Many of the disorders caused by trypanosomatids are fatal if left untreated, but most currently used drugs are inefficient and toxic.
Oxidative metabolism involving the mitochondrial tricarboxylic acid cycle and oxidative phosphorylation are repressed in these parasites, and recent RNA interference (RNAi) experiments have shown that even partial depletion of certain individual glycolytic enzymes can lead to the death of cultured parasites. One such glycolytic enzyme, phosphofructokinase (PFK), catalyzes the formation of fructose-1,6-bisphosphate (F1,6BP) and ADP from fructose-6-phosphate (F6P) and ATP, and in many metabolic circumstances makes an important contribution to the control of flux through the glycolytic pathway. As a specific glycolytic target, PFK is particularly attractive as it catalyzes the first irreversible step in glycolysis, and structural and kinetic studies have shown very substantial and essential differences from corresponding host enzymes, allowing for the discovery of parasite-selective inhibitors.
Confirmed qHTS active compounds were tested for toxicity against the MRC-5 human lung fibroblast cell lines. This line havs historically been used as representative human cells in in vitro Trypanosoma assays, and so provide a relevant surrogate for human cells in testing Tb PFK inhibitor toxicity.
NIH Chemical Genomics Center [NCGC]
NIH Molecular Libraries Probe Centers Network [MLPCN]
Assay Submitter (PI): Malcom Walkinshaw, University of Edinburg
MRC5 cells were dispensed into white solid 1536-microwell plates in 5 uL media (high glucose DMEM, 10% FBS) with a Thermo Multidrop. The plates were incubated at 37 degrees Celsius for 2 hours, and subsequently treated with compounds using the Kalypsys pin tool, delivering 23 nL of test compounds to each well. The plates were then incubated for an additional 72 hours at 37 degrees Celsius. Cytotoxicity was assessed by adding 2.5 uL of Cell-Titer Glo (Promega, Madison, WI) via Multidrop, incubating at room temperature for 10 min and reading luminescence on the Perkin Elmer ViewLux using a 1 second exposure and 1x binning. DMSO-treated cells were included as negative control, while media-only wells were used as a positive control equivalent to 100% cell toxicity for the sake of data normalization.
Take `Cc1cc(NS(=O)(=O)c2ccc(N(C)C(=O)Cc3ccc(Cl)c(Cl)c3)cc2)no1`: the Potency entry was “inactive”.

Turning to `Cc1cc(NS(=O)(=O)c2ccc(NC(=O)Cc3ccccc3)cc2)no1`, the Potency result was “inactive”.

As to `Cc1cc(NS(=O)(=O)c2ccc(NC(=O)Cc3ccc(Cl)c(Cl)c3)cc2)n(C)n1`, the Potency result was “inactive”.

With `Cc1cc(NS(=O)(=O)c2cccc(NC(=O)Cc3ccc(Cl)c(Cl)c3)c2)no1`, the Potency entry is “inactive”.

Regarding `Cc1cc(NS(=O)(=O)c2ccc(NC(=O)Cc3ccc(Cl)c(Cl)c3)cc2)on1`, the Potency result is “inactive”.

Turning to `Cc1cc(N[S+](=O)([O-])c2ccc3cc(NC(=O)Cc4ccc(Cl)c(Cl)c4)ccc3c2)no1`, the Potency result is “inactive”.

In the case of `O=C(Cc1ccc(Cl)c(Cl)c1)Nc1ccc(S(=O)(=O)Nc2ccon2)cc1`, the Potency result is “inactive”.

As for `O=C(Cc1ccc(Cl)c(Cl)c1)Nc1ccc(S(=O)(=O)O)cc1`, the Potency result is “inactive”.

As for `Cc1cc(NS(=O)(=O)c2ccc(NC(=O)Cc3ccc(Cl)cc3)cc2)no1`, the Potency result was “inactive”.

With `Cc1cc(NS(=O)(=O)CCNC(=O)Cc2ccc(Cl)c(Cl)c2)no1`, the Potency result is “inactive”.

Turning to `O=C(Cc1ccc(Cl)c(Cl)c1)Nc1ccc(S(=O)(=O)Nc2ccc(C(=O)O)cc2)cc1`, the Potency entry is “inactive”.

For the molecule `Cc1cc(NS(=O)(=O)C2CCN(C(=O)Cc3ccc(Cl)c(Cl)c3)CC2)no1`, the Potency entry is “inactive”.

With `Cc1cc(NS(=O)(=O)Cc2ccc(NC(=O)Cc3ccc(Cl)c(Cl)c3)cc2)no1`, the Potency result is “inactive”.

`CCOC(=O)c1cccc(NS(=O)(=O)c2ccc(NC(=O)Cc3ccc(Cl)c(Cl)c3)cc2)c1`: the Potency entry was “inactive”.

With `COc1ccc(CC(=O)Nc2ccc(S(=O)(=O)Nc3cc(C)on3)cc2)cc1OC`, the Potency result was “inactive”.

As for `Cc1cc(NC(=O)c2csc(NC(=O)Cc3ccc(Cl)c(Cl)c3)n2)no1`, the Potency entry was “inactive”.

For the molecule `Cc1cc(NS(=O)(=O)c2ccc(NCCc3ccc(Cl)c(Cl)c3)cc2)no1`, the Potency entry is “inactive”.

Consider `O=C(Cc1ccc(Cl)c(Cl)c1)Nc1ccc(S(=O)(=O)Nc2cccc(O)c2)cc1`, for which the Potency result was “inactive”.

Take `COc1ccc(CC(=O)Nc2ccc(S(=O)(=O)Nc3cc(C)on3)cc2)cc1C`: the Potency entry is “inactive”.

For `Cc1cc(NS(=O)(=O)c2ccc(NC(=O)C(C)(C)c3ccc(Cl)c(Cl)c3)cc2)no1`, the Potency result is “inactive”.

For the molecule `O=C(Cc1ccc(Cl)c(Cl)c1)Nc1ccc(S(=O)(=O)Nc2cncnc2)cc1`, the Potency result was “inactive”.

Regarding `Cc1cc(NS(=O)(=O)c2ccc(NC(=O)Cc3ccc(Cl)c(C(F)(F)F)c3)cc2)no1`, the Potency result is “inactive”.

Take `Cc1cc(NS(=O)(=O)c2ccc(NC(=O)Cc3cccc(Cl)c3)cc2)no1`: the Potency result was “inactive”.

Take `Cc1cc(NS(=O)(=O)c2ccc(NC(=O)Cc3ccc(Cl)c(F)c3)cc2)no1`: the Potency entry was “inactive”.

As to `Cc1cc(N[S+](=O)([O-])c2ccc(NC(=O)Cc3ccc(Cl)nc3)cc2)no1`, the Potency entry is “inactive”.

In the case of `Cc1cc(NS(=O)(=O)c2ccc(NS(=O)(=O)Cc3ccc(Cl)c(Cl)c3)cc2)no1`, the Potency result is “inactive”.

`Cc1cc(NS(=O)(=O)c2ccc(C(=O)NCc3ccc(Cl)c(Cl)c3)cc2)no1`: the Potency entry was “inactive”.

Take `Cc1cc(NS(=O)(=O)c2ccc(NC(=O)Cc3ccc(Cl)cc3Cl)cc2)no1`: the Potency result is “inactive”.

For `Cc1cc(NC(=O)c2ccc(NC(=O)Cc3ccc(Cl)c(Cl)c3)cc2)no1`, the Potency entry was “inactive”.

`Cc1cc(NS(=O)(=O)c2ccc(NC(=O)CCc3ccc(Cl)c(Cl)c3)cc2)no1`: the Potency entry is “inactive”.

For the molecule `O=C(Cc1ccc(Cl)c(Cl)c1)Nc1ccc(S(=O)(=O)Nc2ccccc2)cc1`, the Potency entry was “inactive”.

In the case of `Cc1cc(NS(=O)(=O)c2ccc(NC(=O)Cc3ccc(C)c(F)c3)cc2)no1`, the Potency result was “inactive”.

In the case of `Cc1cc(NS(=O)(=O)c2ccc(NC(=O)Cc3ccc(Cl)c(Cl)c3)cc2)no1`, the Potency result is “inactive”.

Turning to `Cc1cc(NS(=O)(=O)c2ccc(NC(=O)Cc3ccc4ccccc4c3)cc2)no1`, the Potency result is “inactive”.

For `Cc1cc(NS(=O)(=O)c2ccc(NC(=O)c3ccc(Cl)c(Cl)c3)cc2)no1`, the Potency result is “inactive”.

`Cc1cc(NS(=O)(=O)c2ccc(NC(=O)Cc3ccc(C)c(C)c3)cc2)no1`: the Potency result was “inactive”.

For `O=C(Cc1ccc(Cl)c(Cl)c1)Nc1ccc(S(=O)(=O)Nc2cccc(C(=O)O)c2)cc1`, the Potency result is “inactive”.

Consider `Cc1cc(N(C)S(=O)(=O)c2ccc(NC(=O)Cc3ccc(Cl)c(Cl)c3)cc2)no1`, for which the Potency was 31.5 µM (active).

In the case of `O=C(Cc1ccc(Cl)c(Cl)c1)Nc1ccc(S(=O)(=O)Nc2ccn[nH]2)cc1`, the Potency result was “inactive”.

The values above are taken from PubChem BioAssay AID588323 (National Center for Advancing Translational Sciences (NCATS), 2011).
